Records with an inconclusive call do not appear. Entries that show only a call come without a potency. Calls of active or inactive are those of the source. Unless noted, the call rests on the fitted dose curve.
Columns and labels:
[1] = qHTS assay to identify small molecule agonists of the sonic hedgehog signaling (Shh) pathway (AID 1259368);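 further: NIH/3T3-derived 3T3Gli1-Luc cells carrying a stable Gli1-driven firefly luciferase reporter; series mostly up to about 92 µM; nearly all actives have a fitted effect of over 15% in size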
Procedure, shortened: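 Read-out: firefly luciferase luminescence from a Gli1 response element reporter stably integrated in NIH/3T3-derived 3T3Gli1-Luc cells, measured 30 min at room temperature after reagent addition. Compound exposure lasted 24 hr at 37 C, 5% CO2.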

[2] = qHTS assay to identify small molecule antagonists of the sonic hedgehog signaling (Shh) pathway (AID 1259369); further: nearly all actives have a fitted effect of over 45% in size; further: potency means the concentration at half of the fitted maximal effect
Procedure, shortened: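 Luminescence readout: firefly Luc under Gli1 response element in 3T3Gli1-Luc cells (NIH/3T3 clone). Antagonist mode, stimulation by conditioned medium; compound exposure 24hr at 37 C, 5% CO2.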

[3] = qHTS assay to identify small molecule agonists of the androgen receptor (AR) signaling pathway in the presence of an antagonist - cell viability counter screen (AID 1259379; active means well fitted curve in the direction sought with a large enough effect in the repeat runs; an effect the other way counts as inactive or inconclusive;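 further: MDA-kb2 human breast cancer cells carrying an MMTV luciferase reporter; series mostly up to about 92 µM; nearly all actives have a fitted effect of over 25% in size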)
Procedure, shortened: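 Viability counter screen: CellTiter-Fluor fluorescence, measured in the same wells as the luciferase read-out. MDA-kb2 cells, 3,000/well, with nilutamide at 3.0uM final and compounds at 15 concentrations, 16 hr at 37C, 0% CO2.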

[4] = qHTS assay to identify small molecule agonists or antagonists of the thyroid stimulating hormone receptor (TSHR) signaling pathway - wild type cell line counter screen (AID 1259384)
Procedure, shortened: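 Wild-type Hek293 cells, 800/well, 18 h at 37C, then compound with Ro20-1724 for 30 min RT. cAMP by HTRF (cAMP-d2/anti-cAMP cryptate), 1 h RT, fluorescence read. 15 concentrations, triplicates.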

[5] = target: Thyrotropin receptor (Homo sapiens) (UniProt P16473); test: qHTS assay to identify small molecule antagonists of the thyroid stimulating hormone receptor (TSHR) signaling pathway (AID 1259385); further: nearly all actives have a fitted effect of over 20% in size
Procedure, shortened: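 TSHR-HEK293 cells (800/well) plated 18 h, then compounds with Ro20-1724 and TSH at 1.5 ng/mL final, 30 min at room temperature. cAMP quantified by HTRF (cAMP-d2/anti-cAMP-cryptate, 1 h); 15 concentrations in triplicate.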

[6] = qHTS assay to identify small molecule agonists of the estrogen receptor alpha (ER-alpha) signaling pathway in the presence of an antagonist - cell viability counter screen (AID 1259386; active means well fitted curve in the direction sought with a large enough effect in the repeat runs; an effect the other way counts as inactive or inconclusive;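 further: series mostly up to about 92 µM; cells exposed to compounds for 22 h at 37 °C before the viability read; nearly all actives have a fitted effect of over 30% in size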)
Procedure, shortened: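 Read-out: CellTiter-Fluor fluorescence after 1hr reagent incubation, measured in the same wells as the luciferase readout. VM7Luc4E2 cells were exposed to 15 compound concentrations with 10.0nM ICI-182,780 for 22hr at 37C.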

[7] = target: Progesterone receptor (Homo sapiens) (UniProt P06401); test: qHTS assay to identify small molecule agonists of the progesterone receptor (PR) signaling pathway (AID 1346784); further: nearly all actives have a fitted effect of over 30% in size
Procedure, shortened: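 The screen uses PR-UAS-bla HEK 293T cells in charcoal-stripped serum (2%). Compounds are applied for 16 hr at 37C after a 6 hr pre-incubation, and reporter activity is detected with a FRET beta-lactamase substrate after 2 hr at room temperature.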

[8] = target: Progesterone receptor (Homo sapiens) (UniProt P06401); test: qHTS assay to identify small molecule antagonists of the progesterone receptor (PR) signaling pathway (AID 1346795; active means well fitted inhibition curve with a large enough effect in the signal ratio in the repeat runs, not every such curve was filed as active; the % refers to the signal ratio)
Procedure, shortened: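 After 6 hr plating at 37C in 2% stripped-serum medium, PR-UAS-bla HEK293T cells got compounds, then 1 nM R5020. Sixteen hours later, LiveBLAzer substrate was applied for 2 hr at room temperature and fluorescence was recorded.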

[9] = qHTS assay to identify small molecule antagonists of the progesterone receptor (PR) signaling pathway - cell viability counter screen (AID 1346798; active means well fitted curve in the direction sought with a large enough effect in the repeat runs; an effect the other way counts as inactive or inconclusive; further: nearly all actives have a fitted effect of over 50% in size; further: potency means the concentration at half of the fitted maximal effect)
Procedure, shortened: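 Viability was determined by ATP-based luminescence (CellTiter-Glo) in PR-UAS-bla HEK293T cells cultured in 2% charcoal-stripped serum and incubated 16 hr with compounds under R5020 stimulation.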

[10] = qHTS assay to identify small molecule agonists of the progesterone receptor (PR) signaling pathway - cell viability counter screen (AID 1346799); further: nearly all actives have a fitted effect of over 45% in size; further: potency means the concentration at half of the fitted maximal effect
Procedure, shortened: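 Viability was scored by ATP luminescence (CellTiter-Glo, 30 min, room temperature) in the same wells used for the reporter readout, after 16 hr compound exposure of PR-UAS-bla HEK293T cells.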

[11] = qHTS assay to identify small molecule antagonists of the TGF-beta/Smad signaling pathway - cell viability counter screen (AID 1346824; active means well fitted curve in the direction sought with a large enough effect in the repeat runs; an effect the other way counts as inactive or inconclusive; further: nearly all actives have a fitted effect of over 50% in size)
Procedure, shortened: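 SBE-bla HEK 293T cells, incubated overnight, then compound plus 0.25 ng/mL TGF-beta1 (stock added) for 5 hr at 37 C. Viability was read in the same wells by CellTiter-Glo luminescence after 30 min at room temperature.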

[12] = qHTS assay to identify small molecule agonists of the TGF-beta/Smad signaling pathway - cell viability counter screen (AID 1346829; active means well fitted curve in the direction sought with a large enough effect in the repeat runs; an effect the other way counts as inactive or inconclusive; further: top concentration of the series differs between compounds; nearly all actives have a fitted effect of over 45% in size)
Procedure, shortened: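 SBE-bla HEK 293T cells plated overnight, compound exposure 5 hr at 37 C. Viability read in the same wells by CellTiter-Glo luminescence after 30 min at room temperature, following the beta-lactamase read.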

[13] = qHTS assay to identify small molecule agonists of the TGF-beta/Smad signaling pathway (AID 1346859; active means well fitted activation curve with a large enough effect in the signal ratio in the repeat runs, not every such curve was filed as active; the % refers to the signal ratio; further: series mostly up to about 77 µM)
Procedure, shortened: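 Dual-wavelength fluorescence (460/530 nm emission) quantified beta-lactamase expression under the Smad binding element in HEK 293T cells following 5 hr compound treatment at 37 C.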

[14] = target: Thyrotropin-releasing hormone receptor (Homo sapiens) (UniProt P34981); test: qHTS assay to identify small molecule antagonists of the thyrotropin-releasing hormone receptor (TRHR) signaling pathway (AID 1346877; active means well fitted inhibition curve with a large enough effect in the repeat runs, not every such curve was filed as active; further: series mostly up to about 51 µM)
Procedure, shortened: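 HEK293/TRHR cells, 18 h, 37 °C; Ca2+ dye 2 h; cpd 5 min RT; TRH 1 nM final; fluorescence read 3 min, 1 s intervals; 15 concs, triplicate.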

[15] = target: Androgen receptor (Homo sapiens) (UniProt P10275); test: qHTS assay to identify small molecule agonists of the androgen receptor (AR) signaling pathway in the presence of an antagonist (AID 1259381); further: nearly all actives have a fitted effect of over 15% in size
Procedure, shortened: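 Luciferase read-out (ONE-Glo, 30min room temperature) in MDA-kb2 MMTV-reporter cells; agonist mode run in presence of AR antagonist nilutamide, 3.0uM final. Compounds tested as 15-point series, 16hr exposure at 37C, 0% CO2.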

[16] = qHTS assay to identify small molecule antagonists of the estrogen receptor beta (ER-beta) signaling pathway - cell viability counter screen (AID 1259382; active means well fitted curve in the direction sought with a large enough effect in the repeat runs; an effect the other way counts as inactive or inconclusive;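 further: HEK293T cells carrying ER-beta-UAS-bla reporter stimulated with estradiol; series mostly up to about 92 µM; nearly all actives have a fitted effect of over 55% in size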)
Procedure, shortened: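 Luminescent ATP read-out (CellTiter-Glo, 30 min, RT) taken in the same wells as the bla reporter assay. HEK293T ER-beta-UAS-bla cells in 2% charcoal-stripped FBS were exposed to compounds with 1nM E2 for 16 hr at 37C.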

[17] = target: Estrogen receptor (Homo sapiens) (UniProt P03372); test: qHTS assay to identify small molecule agonists of the estrogen receptor alpha (ER-alpha) signaling pathway in the presence of an antagonist (AID 1259383); further: top concentration of the series differs between compounds; nearly all actives have a fitted effect of over 15% in size
Procedure, shortened: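 Luciferase luminescence (ONE-Glo, 30min at room temperature) measured in VM7Luc4E2 cells after 22hr compound exposure at 15 concentrations, with 10.0nM ICI-182,780 final present; cells express endogenous ER-alpha and carry four EREs upstream of luciferase.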

[18] = qHTS assay to identify small molecule agonists of the estrogen receptor beta (ER-beta) signaling pathway - cell viability counter screen (AID 1259380; active means well fitted curve in the direction sought with a large enough effect in the repeat runs; an effect the other way counts as inactive or inconclusive; further: nearly all actives have a fitted effect of over 30% in size; further: potency means the concentration at half of the fitted maximal effect)
Procedure, shortened: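 Luminescence read-out (CellTiter-Glo, 30 min, room temp) taken in the same wells as the beta-lactamase reporter assay; ER-beta-UAS-bla HEK293T cells exposed to DMSO-dissolved compounds for 16 hr at 37C in 2% charcoal-stripped FBS medium.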

Chain of Progesterone receptor (Homo sapiens) (P06401 whole entry, looked up): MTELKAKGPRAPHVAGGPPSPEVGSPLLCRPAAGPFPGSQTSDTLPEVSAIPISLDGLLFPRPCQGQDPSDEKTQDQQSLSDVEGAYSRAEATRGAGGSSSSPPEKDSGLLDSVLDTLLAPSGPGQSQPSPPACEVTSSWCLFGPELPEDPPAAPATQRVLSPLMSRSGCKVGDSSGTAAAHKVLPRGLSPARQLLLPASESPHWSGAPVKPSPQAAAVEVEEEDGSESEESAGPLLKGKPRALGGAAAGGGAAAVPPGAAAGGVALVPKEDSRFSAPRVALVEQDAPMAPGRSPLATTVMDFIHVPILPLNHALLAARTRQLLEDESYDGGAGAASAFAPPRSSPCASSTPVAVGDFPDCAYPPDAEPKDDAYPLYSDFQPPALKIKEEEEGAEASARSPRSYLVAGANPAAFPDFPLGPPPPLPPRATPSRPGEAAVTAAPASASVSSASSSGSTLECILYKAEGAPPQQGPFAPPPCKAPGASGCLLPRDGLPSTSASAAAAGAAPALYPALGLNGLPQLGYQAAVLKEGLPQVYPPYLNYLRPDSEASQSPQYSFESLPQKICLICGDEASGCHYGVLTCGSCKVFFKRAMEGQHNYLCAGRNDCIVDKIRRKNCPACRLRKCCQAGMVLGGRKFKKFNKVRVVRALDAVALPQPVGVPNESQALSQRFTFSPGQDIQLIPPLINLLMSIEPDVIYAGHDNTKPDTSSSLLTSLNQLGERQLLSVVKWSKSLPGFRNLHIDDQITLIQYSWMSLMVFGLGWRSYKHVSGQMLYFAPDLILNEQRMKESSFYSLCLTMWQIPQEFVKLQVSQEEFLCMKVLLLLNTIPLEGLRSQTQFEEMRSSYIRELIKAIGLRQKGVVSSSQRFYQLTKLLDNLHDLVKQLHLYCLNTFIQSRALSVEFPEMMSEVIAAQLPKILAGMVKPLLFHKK
Chain of Thyrotropin-releasing hormone receptor (Homo sapiens) (P34981 whole entry, looked up): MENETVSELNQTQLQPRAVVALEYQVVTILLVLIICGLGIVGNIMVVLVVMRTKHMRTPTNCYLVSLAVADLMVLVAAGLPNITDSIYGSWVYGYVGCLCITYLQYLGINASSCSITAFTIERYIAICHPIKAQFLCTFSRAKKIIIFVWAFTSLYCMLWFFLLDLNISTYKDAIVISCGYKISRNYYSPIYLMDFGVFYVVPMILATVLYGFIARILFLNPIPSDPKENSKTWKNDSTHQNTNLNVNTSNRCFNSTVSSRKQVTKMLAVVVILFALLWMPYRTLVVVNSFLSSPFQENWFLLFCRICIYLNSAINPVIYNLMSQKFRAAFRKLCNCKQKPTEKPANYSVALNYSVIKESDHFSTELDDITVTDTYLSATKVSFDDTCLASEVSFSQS
Chain of Estrogen receptor (Homo sapiens) (P03372 whole entry, looked up): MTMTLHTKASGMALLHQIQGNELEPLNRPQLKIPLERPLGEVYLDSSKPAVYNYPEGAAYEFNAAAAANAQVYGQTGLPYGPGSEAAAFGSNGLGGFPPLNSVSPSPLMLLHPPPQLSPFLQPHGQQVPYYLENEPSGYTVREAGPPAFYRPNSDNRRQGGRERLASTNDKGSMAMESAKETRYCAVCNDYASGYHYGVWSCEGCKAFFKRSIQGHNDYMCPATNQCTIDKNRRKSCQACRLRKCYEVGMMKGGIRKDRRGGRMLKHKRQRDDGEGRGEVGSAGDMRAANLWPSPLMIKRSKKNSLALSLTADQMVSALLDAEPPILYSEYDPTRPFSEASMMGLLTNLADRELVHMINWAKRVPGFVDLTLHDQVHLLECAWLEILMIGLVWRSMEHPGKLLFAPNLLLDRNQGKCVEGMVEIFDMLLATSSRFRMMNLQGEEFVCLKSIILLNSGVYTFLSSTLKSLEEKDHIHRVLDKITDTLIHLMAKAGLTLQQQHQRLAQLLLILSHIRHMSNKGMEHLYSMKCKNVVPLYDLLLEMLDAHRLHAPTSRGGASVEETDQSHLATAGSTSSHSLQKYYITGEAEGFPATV
Chain of Androgen receptor (Homo sapiens) (P10275 whole entry, looked up): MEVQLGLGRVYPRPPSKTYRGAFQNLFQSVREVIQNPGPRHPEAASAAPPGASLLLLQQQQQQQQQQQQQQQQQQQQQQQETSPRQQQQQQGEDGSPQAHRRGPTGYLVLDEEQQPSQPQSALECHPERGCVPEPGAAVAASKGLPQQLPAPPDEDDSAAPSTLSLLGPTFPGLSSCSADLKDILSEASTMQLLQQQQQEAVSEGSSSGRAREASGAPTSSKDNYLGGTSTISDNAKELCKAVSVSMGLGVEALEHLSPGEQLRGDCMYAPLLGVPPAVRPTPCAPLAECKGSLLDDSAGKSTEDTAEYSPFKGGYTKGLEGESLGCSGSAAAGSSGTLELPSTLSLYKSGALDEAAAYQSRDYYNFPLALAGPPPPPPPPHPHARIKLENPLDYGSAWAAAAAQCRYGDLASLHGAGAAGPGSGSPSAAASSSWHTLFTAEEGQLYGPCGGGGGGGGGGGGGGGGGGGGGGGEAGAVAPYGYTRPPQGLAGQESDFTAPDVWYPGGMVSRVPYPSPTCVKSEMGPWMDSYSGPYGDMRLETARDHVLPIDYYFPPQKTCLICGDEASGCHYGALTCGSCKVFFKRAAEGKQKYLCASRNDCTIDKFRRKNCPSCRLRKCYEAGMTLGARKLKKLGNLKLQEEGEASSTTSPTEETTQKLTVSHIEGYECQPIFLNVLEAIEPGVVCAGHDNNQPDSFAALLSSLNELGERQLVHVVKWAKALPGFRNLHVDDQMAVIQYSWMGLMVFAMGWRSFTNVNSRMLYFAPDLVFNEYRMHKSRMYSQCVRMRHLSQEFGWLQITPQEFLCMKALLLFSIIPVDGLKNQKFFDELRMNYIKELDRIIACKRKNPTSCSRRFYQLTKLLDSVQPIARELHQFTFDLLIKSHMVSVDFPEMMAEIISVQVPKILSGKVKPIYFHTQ
Chain of Thyrotropin receptor (Homo sapiens) (P16473 whole entry, looked up): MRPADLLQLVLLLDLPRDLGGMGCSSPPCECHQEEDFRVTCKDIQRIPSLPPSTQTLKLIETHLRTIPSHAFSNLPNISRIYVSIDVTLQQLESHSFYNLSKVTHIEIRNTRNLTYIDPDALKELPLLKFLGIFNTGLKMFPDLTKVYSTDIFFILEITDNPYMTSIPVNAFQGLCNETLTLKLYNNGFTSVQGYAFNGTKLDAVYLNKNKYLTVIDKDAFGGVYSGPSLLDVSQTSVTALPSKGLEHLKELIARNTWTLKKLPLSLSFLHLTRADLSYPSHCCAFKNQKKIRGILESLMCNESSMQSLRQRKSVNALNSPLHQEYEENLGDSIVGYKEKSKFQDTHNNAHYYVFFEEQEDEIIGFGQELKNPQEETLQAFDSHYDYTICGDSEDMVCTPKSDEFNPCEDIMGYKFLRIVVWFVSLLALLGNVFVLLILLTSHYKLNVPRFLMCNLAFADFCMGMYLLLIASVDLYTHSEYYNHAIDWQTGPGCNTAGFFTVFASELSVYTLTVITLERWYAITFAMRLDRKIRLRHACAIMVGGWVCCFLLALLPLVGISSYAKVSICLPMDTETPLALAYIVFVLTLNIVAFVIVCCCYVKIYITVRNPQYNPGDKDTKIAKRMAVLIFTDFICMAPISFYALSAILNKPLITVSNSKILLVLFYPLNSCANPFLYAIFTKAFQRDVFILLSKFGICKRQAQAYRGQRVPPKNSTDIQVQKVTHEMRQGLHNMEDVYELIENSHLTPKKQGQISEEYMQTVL

Row | SMILES | Potency [1] | Potency [2] | Potency [3] | outcome [4] | Potency [5] | Potency [6] | Potency [7] | Potency [8] | Potency [9] | Potency [10] | outcome [11] | outcome [12] | outcome [13] | outcome [14] | Potency [15] | Potency [16] | Potency [17] | Potency [18]
1 | O=C(O)CNc1ccccc1 | inactive | inactive | inactive | inactive | inactive | inactive | inactive | inactive | inactive | inactive | inactive | inactive | inactive | inactive |  |  |  | 
2 | O=C(OCCN1CCOCC1)c1cccnc1Nc1cccc(C(F)(F)F)c1 | inactive | inactive | inactive | inactive | inactive | inactive | inactive |  | inactive | inactive | inactive | inactive | inactive | inactive | inactive | inactive | inactive | 
3 | CCc1ccc(C(=O)C(C)CN2CCCCC2)cc1 (centres undefined) | inactive | inactive | inactive | inactive | inactive | inactive | inactive |  | inactive | inactive | inactive | inactive | inactive | inactive |  | inactive |  | inactive
4 | CC(=O)S[C@H](C(=O)N[C@H]1Cc2ccccc2[C@H]2CCC[C@@H](C(=O)O)N2C1=O)C(C)C | inactive | inactive | inactive | inactive |  | inactive | inactive |  | inactive | inactive | inactive | inactive | inactive | inactive |  |  |  | 
5 | C=CC(=O)OCCCCCCCCCC | inactive | inactive | inactive | inactive |  | inactive | inactive | inactive | inactive | inactive |  | inactive | inactive | inactive |  | inactive | inactive | 
6 | Cc1cc(C)c(C)c(O)c1 | inactive | inactive | inactive | inactive | inactive | inactive | inactive |  | inactive | inactive | inactive | inactive | inactive | inactive |  | inactive | inactive | 
7 | O=P(c1ccccc1)(c1ccccc1)c1ccccc1 | inactive | inactive | inactive | inactive | inactive | inactive | inactive | inactive |  | inactive | inactive | inactive | inactive | inactive |  | inactive | inactive | 
8 | O=Cc1ccc([N+](=O)[O-])cc1 | inactive | inactive | inactive | inactive | inactive | inactive | inactive | inactive | inactive |  | inactive | inactive | inactive |  |  | inactive |  | inactive
9 | C[C@H](N)C(=O)N[C@@H](C)C(=O)NC1[C@H]2CN(c3nc4c(cc3F)c(=O)c(C(=O)O)cn4-c3ccc(F)cc3F)C[C@@H]12 (some centres undefined) | inactive | inactive |  | inactive | inactive | inactive | inactive |  | inactive |  | inactive | inactive |  | inactive | inactive | inactive | inactive | inactive
10 | OCC(O)c1ccccc1 (centres undefined) | inactive | inactive | inactive | inactive |  | inactive | inactive |  | 19.3 µM (active) |  | inactive | inactive | inactive | inactive |  |  | inactive | 
11 | CCCCCCCCCCCCSC#N | inactive | inactive | inactive | inactive | inactive | inactive | inactive |  | inactive | inactive | inactive | inactive | inactive |  |  | inactive | inactive | 
12 | COC(=O)Cc1cccc2ccccc12 | inactive | inactive | inactive | inactive | inactive | inactive | inactive | inactive | inactive | inactive | inactive | inactive | inactive |  | inactive |  | inactive | 
13 | COc1cc(CNC(=O)CCCC/C=C/C(C)C)ccc1O | inactive | inactive | inactive | inactive | inactive | inactive | inactive |  |  |  | inactive | inactive | inactive | inactive |  | inactive | inactive | 
14 | CCCCCCCCCC(C)C=O (centres undefined) | inactive | inactive | inactive | inactive | inactive | inactive | inactive | inactive | inactive | 43.3 µM (active) | inactive | inactive | inactive | inactive |  |  |  | 48.6 µM (active)
15 | CC[C@H](NC(C)C)[C@H](O)c1ccc(O)c2[nH]c(=O)ccc12 | inactive | inactive |  |  |  | inactive | inactive | inactive | inactive |  | inactive | inactive | inactive | inactive | inactive | inactive | inactive | inactive
16 | CC(C)Oc1ccccc1O | inactive | inactive | inactive | inactive | inactive | inactive | inactive | inactive | inactive |  |  | inactive | inactive | inactive |  | inactive | inactive | 
17 | Cc1ccc(NC(=O)c2ccc(CN3CCN(C)CC3)cc2)cc1Nc1nccc(-c2cccnc2)n1 | inactive | 2.66 µM (active) | inactive | inactive |  |  |  |  | inactive |  | inactive | inactive |  |  | inactive |  | inactive | 
18 | CCC1=C(C)CN(C(=O)NCCc2ccc(S(=O)(=O)NC(=O)NC3CCC(C)CC3)cc2)C1=O (centres undefined) | inactive | inactive |  | inactive | inactive | inactive |  | inactive | inactive | inactive | inactive | inactive |  | inactive | inactive | inactive | inactive | 
19 | N#Cc1ccc(CC(=O)c2cccc(C(F)(F)F)c2)cc1 | inactive |  | inactive | inactive | inactive | inactive |  |  | inactive |  |  | inactive | inactive | inactive |  | inactive |  | 

Reference: PubChem BioAssay (Tox21)
